This passage reports inhibition results from PubChem BioAssay AID615 (Sanford-Burnham Center for Chemical Genomics, 2007).

For orientation: inhibition means the change of the read-out against control, counted positive when it falls.

Structures are written as SMILES. Screen size: about 21,000 compounds; fewer than 10 were called active.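 How the source made its calls: active means inhibition above 50% at the 20 µM single-dose screen; inactive means the rest.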 The list is a sample of the results.

Chain of Alkaline phosphatase, tissue-nonspecific isozyme (Homo sapiens) (P05186 whole entry, looked up): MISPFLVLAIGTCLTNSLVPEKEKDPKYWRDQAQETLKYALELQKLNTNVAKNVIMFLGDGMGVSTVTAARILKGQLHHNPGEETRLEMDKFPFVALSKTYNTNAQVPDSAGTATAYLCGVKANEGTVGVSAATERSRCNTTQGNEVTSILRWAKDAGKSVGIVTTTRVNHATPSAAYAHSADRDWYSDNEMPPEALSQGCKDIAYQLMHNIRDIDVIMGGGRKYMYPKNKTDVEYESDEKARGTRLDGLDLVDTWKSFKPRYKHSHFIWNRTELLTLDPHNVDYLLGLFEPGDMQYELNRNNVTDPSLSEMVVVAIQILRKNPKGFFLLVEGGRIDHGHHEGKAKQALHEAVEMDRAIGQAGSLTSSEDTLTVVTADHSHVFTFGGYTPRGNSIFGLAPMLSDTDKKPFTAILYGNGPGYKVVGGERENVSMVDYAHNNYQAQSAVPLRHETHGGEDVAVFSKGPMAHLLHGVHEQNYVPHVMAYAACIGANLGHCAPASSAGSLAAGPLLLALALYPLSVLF

This experiment has as its target Alkaline phosphatase, tissue-nonspecific isozyme (Homo sapiens) (UniProt P05186). The experiment in a line: human TNAP enzyme inhibitors, primary screen, biochemical, colorimetric, p-nitrophenol readout (AID 615).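 Further: 0% = DMSO only wells and 100% = 1 mM levamisole wells.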 The following applies: purified TNAP, pNPP hydrolysis, absorbance 405 nm; at 20 µM; stronger effect = higher value.
Take `CCOc1cccc(NC(=O)C2CCCN(S(=O)(=O)c3ccc(OC)cc3)C2)c1` (stereo unspecified): the inhibition is -1.6% (inactive).
`O=c1[nH]c(=O)n(Cc2ccco2)c2c1C(C(F)(F)F)(C(F)(F)F)N=C(c1ccco1)N2`: the inhibition was 1.6% (inactive).
As for `CCN(CC)C(=O)CSc1nnc(-c2ccc(S(=O)(=O)NCc3ccccc3Cl)cc2)o1`, the figure is 3.4% (inactive).
As for `CCN(CC)CCN1C(=O)C(=O)/C(=C(/O)c2ccc(OC)c(OC)c2)C1c1ccccn1` (stereo unspecified), the figure is -8.8% (inactive); as for `CCCOC(=O)C1=C(C)NC2=C(C(=O)C(C(=O)OC)C(C)C2)C1c1ccc(N(C)C)cc1` (stereo unspecified), 6.3% (inactive); as for `COC(=O)c1cccc(NC(=O)CN2CCC(NC(=O)c3cc(OC)c(OC)c(OC)c3)CC2)c1`, 4.5% (inactive).
As for `Cn1nnnc1SCC(=O)N1CCN(Cc2ccccc2)CC1`, the figure is 3.1% (inactive); as for `CCn1c(Cc2ccccc2)nnc1SCc1nc2ccccc2c(=O)[nH]1`, 2.9% (inactive); as for `c1ccc(-n2ncc3c(N4CCCC4)ncnc32)cc1`, 4.2% (inactive).
`CC1(C)C2CCC1(C)C(OC(=O)CCn1ccnc1)C2` (stereo unspecified): the inhibition was 3.3% (inactive).
As for `Cc1cc(NC(=O)CCC(=O)N(c2cccc(F)c2)C(C(=O)NC2CCCC2)c2ccncc2)no1` (stereo unspecified), the figure is 2.9% (inactive); as for `CCn1c(SCC(=O)c2ccc(Cl)s2)nnc1-c1cccs1`, 3.7% (inactive).
The value for `COc1ccc2[nH]c3ccc(OC)cc3c2c1` was 6.8% (inactive).
As for `O=C(NCCN1CCOCC1)c1c(F)c(F)c(F)c(F)c1F`, the inhibition was -0.8% (inactive).
As for `CCOC(=O)c1ccc(N2C(=O)CC(Sc3nc(O)c(CC)c(=O)[nH]3)C2=O)cc1` (stereo unspecified), the figure is -2.3% (inactive); as for `CC(C)c1nc(N2CCOCC2)c(C#N)c2c1COC(C)(C)C2`, -4.2% (inactive); as for `Cc1ccc2c(c1)c1ncn(CCC3=CCCCC3)c(=O)c1n2C`, 1.2% (inactive).
As for `CC1(C)CC(=O)C2=C(C1)NCN(CCCN1CCOCC1)C2`, the figure is 3% (inactive); as for `c1ccc2c(NCC3CCCO3)nc(-c3ccncc3)nc2c1` (stereo unspecified), 3.1% (inactive).
The value for `Cc1ccn2cc(C(=O)NC3CCN(Cc4ccccc4)CC3)nc2c1` was -6.8% (inactive); that for `CCC(C)(C)n1nnnc1C(c1cccs1)N1CCN(Cc2ccccc2)CC1` (stereo unspecified) was -10% (inactive).
Take `COc1ccc(NC(=O)CSc2nnc(-c3cccs3)n2Cc2ccco2)cc1OC`: the inhibition was 3.1% (inactive).
As for `N#CNC1=NCN(CCc2ccccc2)CN1`, the figure is 4.9% (inactive).
As for `C=CCN1C(=O)C(O)(CC(=O)c2ccc(Cl)cc2)c2ccccc21` (stereo unspecified), the figure is 5.4% (inactive); as for `CCc1ccc(-c2nnn(Cc3nc4ccccc4s3)n2)cc1`, 3% (inactive).
Regarding `O=C1[C@@H]2C(Cc3ccc(O)cc3)NC3(C(=O)Nc4ccc(F)cc43)[C@@H]2C(=O)N1c1ccc(F)cc1` (stereo partly specified), the inhibition was 1.7% (inactive).
